According to PubChem BioAssay (NCI):
This is part of a sample that, as a whole, favours compounds with a hit. Of some 79,000 tested, about 15% had one in any assay. Activity calls are given as the source filed them. Rule as the data show it: active = growth inhibition above about 70%; inactive = the rest.

Columns and labels:
[1] = NCI Yeast Anticancer Drug Screen. Data for the rad50 strain (AID 155);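 also: 0% = growth of vehicle-only cultures of the same strain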; conditions: S. cerevisiae rad50 strain growth inhibition; at 50.0 µM; active compounds read high
Method in brief: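 Compounds were tested on a yeast strain with an engineered DNA damage repair alteration; the reported value is growth inhibition normalised to vehicle treatment.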

[2] = NCI Yeast Anticancer Drug Screen. Data for the mec2-1 strain (AID 157); conditions: S. cerevisiae mec2-1 strain, at 50.0 µM, active compounds read high
Method in brief: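 Using mec2-1 yeast: add compound, measure growth, express inhibition versus vehicle-treated cultures.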

[3] = NCI Yeast Anticancer Drug Screen. Data for the sgs1 mgt1 strain (AID 161);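 also: 0% = growth of cultures given vehicle only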; conditions: S. cerevisiae sgs1 mgt1 strain, at 50.0 µM, active compounds read high
Method in brief: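 Growth of a repair-deficient yeast mutant was monitored after compound treatment and expressed as inhibition relative to vehicle-treated cultures.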

[4] = NCI Yeast Anticancer Drug Screen. Data for the cln2 rad14 strain (AID 165);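 also: 0% = growth equal to vehicle treated cultures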; conditions: S. cerevisiae cln2 rad14 strain, at 50.0 µM, active compounds read high
Method in brief: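 Yeast strain cln2 rad14, bearing defects in cell cycle control and DNA repair, serves as the test system; values reflect growth inhibition compared with vehicle.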

[5] = NCI Yeast Anticancer Drug Screen. Data for the bub3 strain (AID 167); conditions: S. cerevisiae bub3 mutant strain, at 50.0 µM, active compounds read high
Method in brief: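 Growth of a checkpoint-deficient yeast mutant is measured after compound exposure. Values represent inhibition relative to vehicle.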

[6] = NCI Yeast Anticancer Drug Screen. Data for the mlh1 rad18 strain (AID 175); conditions: S. cerevisiae mlh1 rad18 strain growth inhibition; at 50.0 µM; active compounds read high
Method in brief: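 Steps: expose repair-defective yeast to compound; measure growth; express inhibition against vehicle-treated controls.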

Measured: growth inhibition

COC(=O)c1ccccc1-c1ccccc1[N+](=O)[O-]
inactive: [1] 3.15% | [2] -1.75% | [3] 2.5% | [4] 2.6% | [5] -7.35% | [6] -3%

Cc1c(C(=O)O)c(-c2ccc([N+](=O)[O-])cc2)c(C=O)n1-c1ccccc1
inactive: [1] -4.9% | [2] 10.9% | [3] 3.3% | [4] -8.5% | [5] 25.7% | [6] 22.9%

Cc1ccc(NC(N)=O)cc1
inactive: [1] -33.5% | [2] -43.9% | [3] -24.1% | [4] 10.7% | [5] -1.05% | [6] -5.9%

Oc1ccc2ccccc2c1-c1c(OC(c2ccccc2)c2ccccc2)ccc2ccccc12
inactive: [1] 5.9% | [2] -19.2% | [3] 0.2% | [4] -29.4% | [5] -4.65% | [6] -13.1%

Cc1ccc(F)cc1S(N)(=O)=O
inactive: [1] -19.4% | [2] -9.65% | [3] -16.6% | [4] -14.4% | [5] 12.3% | [6] -7.8%

CC1(C)CC[C@]2(C(=O)O)[C@H](O)C[C@]3(C)C(=CC[C@@H]4[C@@]5(C)CC[C@H](OC6OC(C(=O)O)C(O)C(O)C6O)C(C)(C)[C@@H]5CC[C@]43C)[C@@H]2C1 (stereo partly specified)
active: [1] 93.8% | [2] 95% | [3] 94.3% | [4] 92.7% | [5] 93.9% | [6] 93.7%

COC(=O)C1OC(O[C@H]2CC[C@]3(C)[C@H]4CC=C5[C@@H]6CC(C)(C)CC[C@]6(C(=O)OC6OCC(O)C(O)C6OC6OC(C)C(OC7OCC(OC8OCC(O)C(O)C8O)C(O)C7O)C(O)C6O)[C@H](O)C[C@@]5(C)[C@]4(C)CC[C@H]3C2(C)C)C(O)C(O)C1O (stereo partly specified)
inactive: [1] 26.3% | [2] 17% | [3] 10.3% | [4] 11.9% | [5] 42.6% | [6] 32.2%

Nc1ncnc(N)c1NC(=O)c1ccccc1
inactive: [1] -16.4% | [2] -19.6% | [3] -24.4% | [4] -21.4% | [5] 3.25% | [6] 14.6%

Cc1nn(CO)c(C)c1Br
inactive: [1] 9.8% | [2] -18.4% | [3] 5.9% | [4] 21.8% | [5] -2.6% | [6] 11.7%

NC(CC(=O)O)C(=O)OCc1cccc(N=Nc2ccccc2)c1 (stereo unspecified)
inactive: [1] 7.8% | [2] -8.35% | [3] -7.2% | [4] -3.2% | [5] -2.4% | [6] 4.3%

NC1=NN(c2ccccc2)C(=O)/C1=C\n1c(=S)[nH]c2ccccc21
inactive: [1] -22.4% | [2] -19.9% | [3] -39.6% | [4] -16.3% | [5] -25.4% | [6] -26.6%

O=C1CN(C=C(C(=O)c2ccccc2)C(=O)c2ccccc2)C(=S)N1
inactive: [1] -61.5% | [2] -31.7% | [3] -19.2% | [4] -39% | [5] -8.2% | [6] -30.4%

COc1ccc2nc(C)c3c(c2c1)C(=O)N(CCC[N+]1([O-])CC[N+]([O-])(CCCN2C(=O)c4c(c5cc(OC)ccc5[n+]([O-])c4C)C2=O)CC1)C3=O (stereo unspecified)
inactive: [1] -0.2% | [2] -7.8% | [3] -5.65% | [4] -35.7% | [5] 2.3% | [6] 26.1%

OCC(O)C(O)Cc1cnc(C(O)C(O)C(O)CO)cn1 (stereo unspecified)
inactive: [1] 6.65% | [2] 5.65% | [3] -6.95% | [4] -20.2% | [5] -9.45% | [6] 6.4%

COc1ccccc1OCc1nnc(SCC(=O)O)n1-c1ccccc1
inactive: [1] 3.75% | [2] 3.4% | [3] 2.45% | [4] 11.6% | [5] 8.4% | [6] 27.9%

CCCCCC(/C=N/Nc1ccccn1)=C\c1ccccc1
inactive: [1] -0.25% | [2] -2.1% | [3] 3.9% | [4] -18.2% | [5] -17.4% | [6] -17.4%

COCCN1CCC(CO)C1 (stereo unspecified)
inactive: [1] 4.85% | [2] 11.5% | [3] 20.1% | [4] 2.05% | [5] 11.9% | [6] 10.5%

O=S1(=O)c2ccc(cc2)N=CC=Nc2ccc1cc2
inactive: [1] 5.25% | [2] -11.7% | [3] 10% | [4] -2.4% | [5] 14.3% | [6] 12.1%

CCCCCCCCCCCCCCCCn1cnc2c(=S)nc[nH]c21
inactive: [1] -22.1% | [2] -5.25% | [3] -19.1% | [4] -4.75% | [5] 0.5% | [6] -6.9%

CN(C)CC1=C(O)c2ccccc2C(=O)C1=O
inactive: [1] -0.25% | [2] -1.2% | [3] 1.1% | [4] 13.7% | [5] 31.6% | [6] -4.2%

CC(C)CCCC(C)C1CCC2(C)C3=C(CCC12C)C1(C)Cc2cnn(-c4ccccc4)c2C(C)(C)C1CC3 (stereo unspecified)
inactive: [1] -6.4% | [2] -6.05% | [3] -6.65% | [4] -12.8% | [5] -2.85% | [6] -17.4%

O=C(Oc1ccc(C(=O)c2ccc(C(=O)c3ccc(OC(=O)c4cccc(Br)c4)cc3)cc2)cc1)c1cccc(Br)c1
inactive: [1] 11.2% | [2] 7.15% | [3] -10.7% | [4] -2.35% | [5] 2.65% | [6] 2.15%

CC(NC(=O)OCc1ccccc1)NC(=O)C(CC(=O)OC(C)(C)C)NC(=O)OC(C)(C)C (stereo unspecified)
inactive: [1] -26.6% | [2] -40.5% | [3] -24.9% | [4] -7.3% | [5] -30.8% | [6] -29.3%

Cc1cc(C)c(C(=O)CSC(=N)N)c(C)c1
inactive: [1] -4.45% | [2] 11.3% | [3] 7.5% | [4] -6.6% | [5] 9.55% | [6] 2.4%

O=C(Cc1nc2ccc([N+](=O)[O-])cc2[nH]c1=O)C(=O)Nc1ccccc1[N+](=O)[O-]
inactive: [1] 25.6% | [2] 8.8% | [3] 11.1% | [4] 12.2% | [5] 15.8% | [6] 6.05%

COC(=O)C(=C(C)C)S(=O)c1ccccc1 (stereo unspecified)
inactive: [1] -9.85% | [2] 1.4% | [3] -3.55% | [4] -16% | [5] -13.6% | [6] 3.45%

CCCCCCC1(C)CCC(=O)O1 (stereo unspecified)
inactive: [1] 15.3% | [2] 8.45% | [3] 6.2% | [4] -6.25% | [5] -5.9% | [6] 14.4%

Clc1ccc(-c2nnc3c4ccccc4ccn23)cc1
inactive: [1] 14.5% | [2] -11.1% | [3] -5.1% | [4] 9.55% | [5] -3.95% | [6] 1%

CNn1c(-c2ccccc2)n[nH]c1=O
inactive: [1] 6.65% | [2] 2.85% | [3] 11.4% | [4] 26.2% | [5] 6.45% | [6] 19.4%

Cc1cccc(C2ON=C(c3ccccc3)N2C23CC4CC(CC(C4)C2)C3)c1 (stereo unspecified)
inactive: [1] -20.8% | [2] -0.35% | [3] -22.1% | [4] -2.45% | [5] 0.75% | [6] -33.5%

O=C1c2ccccc2C(=O)N1/N=N/N1C(=O)c2ccccc2C1=O
active: [1] 97.5% | [2] 97.7% | [3] 98.1% | [4] 96.1% | [5] 98.6% | [6] 97%

C#CCN(CC#C)C(=O)CCCCCCCCC=C
active: [1] 97% | [2] 96.5% | [3] 97% | [4] 86% | [5] 97.5% | [6] 97.2%

Cc1cnc2cc(Cl)ccc2c1SCC(=O)O
inactive: [1] 3.6% | [2] -39.7% | [3] -42.9% | [4] -24.4% | [5] -36.6% | [6] 1.05%

COC(=O)C1CCC(C(=O)OC)CC1 (stereo unspecified)
inactive: [1] -4.3% | [2] -22.6% | [3] -2.3% | [4] -1.15% | [5] -9% | [6] -11.1%

Cc1ccc(S(=O)(=O)N(C)c2c(N)n(C)c(=O)n(C)c2=O)cc1
inactive: [1] 2.3% | [2] 5.75% | [3] 0.7% | [4] -49.3% | [5] -5.55% | [6] -4.4%

COc1ccccc1NC(=O)Oc1ccc(C#N)cc1
inactive: [1] 7.2% | [2] -14.5% | [3] 15% | [4] -1.8% | [5] 9.75% | [6] 0.4%
